From paper PMC6212833
In all, about 2,000 compounds went through this assay and about 15 (0.8%) showed an effect of 50% or more. This excerpt belongs to a sample that is enriched for strong results. Where a SMILES comes first, the peptide text is derived from it. [ ]: non-standard residue; d: D form. pGlu = O=C1CC[C@@H](C(=O)O)N1; Thz = O=C(O)[C@@H]1CSCN1

Test system: Balamuthia mandrillaris (ATCC PRA-291) trophozoites, axenic culture
Experiment: primary screen, percent inhibition; higher = more effect of the substance;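 further: 0% = vehicle wells and 100% = lysate wells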
Settings: 20 µM
Method in brief: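 Trophozoites (3,000/well) in axenic medium exposed to library drugs at 20 µM in 0.2% DMSO for 72 h; viability by CellTiter Glo luminescence at 2, 4 and 8 h. Controls: vehicle and freeze-thaw amoeba lysate; B-score corrects row, column and edge effects.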

Row | SMILES | % Inhibition
1 | CNCCC[C@]12CC[C@H](c3ccccc31)c1ccccc12 | 23.8%
2 | O=C(O)C[C@H](O)C[C@H](O)/C=C/c1c(C2CC2)nc2ccccc2c1-c1ccc(F)cc1 | 15.5%
3 | CC[C@@H](C(N)=O)N1CCCC1=O | 13.9%
4 | COc1ccc(CC2c3cc(OC)c(OC)cc3CC[N+]2(C)CCC(=O)OCCCCCOC(=O)CC[N+]2(C)CCc3cc(OC)c(OC)cc3C2Cc2ccc(OC)c(OC)c2)cc1OC (stereo not shown) [756849-L2] | 13.9%
5 | CCN(CC)CCNc1ccc(CO)c2sc3ccccc3c(=O)c12 | 0.0147%
6 | NCCCC(N)C(=O)O (stereo not shown) [131504-L4] | 14.1%
7 | Cc1ccc(S(=O)(=O)NC(=O)NN2CC3CCCC3C2)cc1 (stereo not shown) | 10.2%
8 | C=CC1=C(C(=O)O)N2C(=O)[C@@H](NC(=O)/C(=N\OCC(=O)O)c3csc(N)n3)[C@H]2SC1 | 6.01%
9 | CN(C)CCC=C1c2ccccc2C=Cc2ccccc21 | 23.3%
10 | C[C@@H](O)[C@H]1C(=O)N2C(C(=O)O)=C(S[C@@H]3CN[C@H](C(=O)Nc4cccc(C(=O)O)c4)C3)[C@H](C)[C@H]12 | 10.5%
11 | C[N+]1(C)C2CC(OC(=O)[C@@H](CO)c3ccccc3)CC1C1OC12 (stereo partly shown) | 15.9%
12 | CC[C@H](NC(C)C)[C@H](O)c1ccc(O)c2nc(O)ccc12 | 6.56%
13 | CN/C(=C\[N+](=O)[O-])NCCSCc1csc(CN(C)C)n1 | 23.7%
14 | COc1ccc2cc([C@H](C)C(=O)O)ccc2c1 [130714-L6] | 22.7%
15 | COC(=O)C1[C@H]2C[C@H]3c4[nH]c5ccccc5c4CCN3C[C@@H]2CC[C@@H]1O (stereo partly shown) | 22.5%
16 | C=Cc1c(C)c2cc3[nH]c(cc4nc(cc5nc(cc1[nH]2)C(C)=C5CCC(=O)O)C(CCC(=O)O)=C4C)c(C)c3C=C | 5.79%
17 | C[N+](C)(C)CCCCCC[N+](C)(C)C | 26%
18 | CN1CCc2c(c3ccccc3n2Cc2ccccc2)C1 | 34.1%
19 | CC(=O)Nc1c(I)c(C(=O)N[C@H]2C(O)O[C@H](CO)[C@@H](O)[C@@H]2O)c(I)c(N(C)C(C)=O)c1I (stereo partly shown) | 8.04%
20 | O=C(O)CCCO | 19%
21 | c1ccc(-c2ccc(C(c3ccccc3)n3ccnc3)cc2)cc1 (stereo not shown) | 2.05%
22 | NC(=O)N1c2ccccc2C=Cc2ccccc21 | 6.46%

Row | SMILES | % Inhibition
23 | CCCCc1oc2ccccc2c1C(=O)c1cc(I)c(OCCN(CC)CC)c(I)c1 | 14.9%
24 | CO/N=C(\C(=O)N[C@@H]1C(=O)N2C(C(=O)O)=C(CSc3nc(=O)c(=O)[nH]n3C)CS[C@@H]12)c1csc(N)n1 | 13.4%
25 | O=S(=O)(O)CCS | 8.32%
26 | Cc1ccc(S(=O)(=O)NC(=O)NN2CCCCCC2)cc1 | 32%
27 | CN(C)C(=O)Oc1cc(OC(=O)N(C)C)cc(C(O)CNC(C)(C)C)c1 (stereo not shown) [255708-L4] | 12%
28 | O=S(=O)(O)CCSSCCS(=O)(=O)O | 37.4%
29 | CN(C)CCC[C@@]1(c2ccc(F)cc2)OCc2cc(C#N)ccc21 [131042-L4] | 26.2%
30 | CC(=O)S[C@@H]1CC2=CC(=O)CC[C@]2(C)[C@H]2CC[C@@]3(C)[C@@H](CC[C@@]34CCC(=O)O4)C12 (stereo partly shown) | 28%
31 | CC(C)C[C@H](NC(=O)[C@@H](Cc1c[nH]c2ccccc12)NC(=O)[C@H](Cc1ccc(O)cc1)NC(=O)[C@H](CO)NC(=O)[C@H](Cc1c[nH]c2ccccc12)NC(=O)[C@H](Cc1c[nH]cn1)NC(=O)[C@@H]1CCC(=O)N1)C(=O)N[C@@H](CCCN=C(N)N)C(=O)N1CCC[C@H]1C(=O)NCC(N)=O | 9.31%
32 | C=CCNc1nc(NCC=C)nc(N2CCN(C(c3ccc(F)cc3)c3ccc(F)cc3)CC2)n1 | 13.4%
33 | CCC1C(C)=NN=C(c2ccc(OC)c(OC)c2)c2cc(OC)c(OC)cc21 (stereo not shown) | 11.9%
34 | C/C(=C\C(=O)OCCCCCCCCC(=O)O)C[C@@H]1OC[C@H](C[C@@H]2O[C@H]2[C@@H](C)[C@H](C)O)[C@@H](O)[C@H]1O | 26.3%
35 | CN1C2C[C@@H](OC(=O)[C@H](CO)c3ccccc3)CC1[C@@H]1O[C@H]21 | 0.52%
36 | CC[C@H]1OC(=O)[C@H](C)[C@@H](O[C@H]2C[C@@](C)(OC)[C@@H](O)[C@H](C)O2)[C@H](C)[C@@H](O[C@@H]2O[C@H](C)C[C@H](N(C)C)[C@H]2O)[C@](C)(OC)C[C@@H](C)C(=O)[C@H](C)[C@@H](O)[C@]1(C)O | 8.87%
37 | C[N+]1(C)[C@H]2CC(OC(=O)[C@H](CO)c3ccccc3)C[C@H]1C1OC12 (stereo partly shown) | 14.3%
38 | CCNC(=O)CCC/C=C\C[C@@H]1[C@@H](/C=C/[C@@H](O)CCc2ccccc2)[C@H](O)C[C@@H]1O | 22.9%
39 | CCN[C@@H](C)Cc1cccc(C(F)(F)F)c1 | 20.1%
40 | Cc1cc(-c2ccc(/N=N/c3ccc4c(S(=O)(=O)O)cc(S(=O)(=O)O)c(N)c4c3O)c(C)c2)ccc1/N=N/c1ccc2c(S(=O)(=O)O)cc(S(=O)(=O)O)c(N)c2c1O | 73.9%
41 | Cn1c(=O)c2nc[nH]c2n(C)c1=O [88704-L9] | 8.85%
42 | COc1ccccc1N1CCN(CCCNc2cc(=O)n(C)c(=O)n2C)CC1 | 37.2%
43 | CCCCCN(C)CCC(O)(P(=O)(O)O)P(=O)(O)O [756736-L2] | 25.4%
44 | O=C(O)CCC(=O)OC[C@@H](NC(=O)C(Cl)Cl)[C@H](O)c1ccc([N+](=O)[O-])cc1 | -36.5%

Row | SMILES | % Inhibition
45 | CC(=O)OCC(=O)[C@@]12OC(C)(C)O[C@@H]1C[C@H]1[C@@H]3C[C@H](F)C4=CC(=O)C=C[C@]4(C)[C@@]3(F)[C@@H](O)C[C@@]12C | 11.4%
46 | CC(C)OC(=O)CCC/C=C\C[C@@H]1[C@@H](CC[C@@H](O)CCc2ccccc2)[C@H](O)C[C@@H]1O | 12.8%
47 | C[N+]1(C)[C@@H]2C[C@@H](OC(=O)C(O)(c3cccs3)c3cccs3)C[C@H]1[C@@H]1O[C@@H]12 | 11.2%
48 | CC(=O)[C@@]1(O)CC[C@H]2[C@@H]3C[C@H](C)C4=CC(=O)C=C[C@]4(C)[C@@]3(F)[C@@H](O)C[C@@]21C | 10.1%
49 | C[N+](C)(C)CCCCCCCCCC[N+](C)(C)C | 25.7%
50 | Cc1c(NC(C)C)c(=O)n(-c2ccccc2)n1C | -7.04%
51 | Clc1ccc(CSC(Cn2ccnc2)c2ccc(Cl)cc2Cl)cc1 (stereo not shown) | 15.3%
52 | O=C(O)CCCc1ccc(N(CCCl)CCCl)cc1 | -32.3%
53 | CCN(CC)CCNC(=O)c1c(C)[nH]c(/C=C2\C(=O)Nc3ccc(F)cc32)c1C | 6.48%
54 | CC1(C)S[C@@H]2[C@H](NC(=O)[C@H](NC(=O)N3CCN(S(C)(=O)=O)C3=O)c3ccccc3)C(=O)N2[C@H]1C(=O)O | 18.9%
55 | Cc1ccc(-c2cc(C(F)(F)F)nn2-c2ccc(S(N)(=O)=O)cc2)cc1 | 20.5%
56 | O=C1CC[C@@H](C(=O)N2CSC[C@H]2C(=O)O)N1 ([pGlu]-[Thz]-OH) | 16.6%
57 | CN/C(=C/[N+](=O)[O-])NCCSCc1ccc(CN(C)C)o1 | 7.74%
58 | CCOC(=O)c1ncn2c1CN(C)C(=O)c1cc(F)ccc1-2 | 7.85%
59 | Nc1c(Br)cc(Br)cc1CNC1CCC(O)CC1 (stereo not shown) | 20.4%
60 | CC(=O)Nc1ccc(C(=O)O)cc1 | -20%
61 | CC[C@@H](C(=O)[C@@H](C)[C@@H](O)[C@H](C)[C@@H]1O[C@@H]([C@@H](CC)C(=O)O)CC[C@@H]1C)[C@H]1OC2(C=C[C@@H](O)[C@]3(CC[C@@](C)([C@H]4CC[C@](O)(CC)[C@H](C)O4)O3)O2)[C@H](C)C[C@@H]1C (stereo partly shown) | 19.1%
62 | COc1ccc2cc1Oc1ccc(cc1)C[C@H]1c3c(cc4c(c3Oc3cc5c(cc3OC)CCN(C)[C@@H]5C2)OCO4)CCN1C | -18.5%
63 | OC(CNCC(O)C1CCc2cc(F)ccc2O1)C1CCc2cc(F)ccc2O1 (stereo not shown) | 6.6%
64 | O=C(O)COC(=O)Cc1ccccc1Nc1c(Cl)cccc1Cl | -10.4%
